Screens from PubChem.
D1 potentiator: enhances dopamine response at the human D1 receptor; P21728; HEK293 TREx D1 cells, calcium flux, dopamine EC20 potentiation; potentiation, % at 10 µM; actives 0.036% (n = 360,000); in the data active = potentiation above about 30%; also: 0% is about no effect
TRHR ag: agonists of human TRH receptor; actives 0.18% (n = 360,000); TRHR cells, calcium flux fluo-8, FDSS agonist mode; AID 493084; P34981; activation, % at 2 µM; also: 0% is about no effect
Target sequence (P34981 whole entry, looked up): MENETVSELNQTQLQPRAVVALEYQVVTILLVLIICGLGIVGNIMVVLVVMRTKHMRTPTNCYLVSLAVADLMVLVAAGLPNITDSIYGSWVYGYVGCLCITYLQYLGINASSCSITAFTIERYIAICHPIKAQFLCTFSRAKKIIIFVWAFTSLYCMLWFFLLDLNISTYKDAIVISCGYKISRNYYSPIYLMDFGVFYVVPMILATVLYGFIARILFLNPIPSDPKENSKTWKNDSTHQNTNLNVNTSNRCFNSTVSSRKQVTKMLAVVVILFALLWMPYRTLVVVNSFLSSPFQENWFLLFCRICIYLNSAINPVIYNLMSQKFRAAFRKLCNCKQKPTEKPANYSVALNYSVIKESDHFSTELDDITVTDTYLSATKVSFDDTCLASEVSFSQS
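TRHR-expressing cells, plated overnight in medium with 10% serum, were loaded with fluo-8 calcium dye at room temperature. After a 10 s baseline, library compound was pin-added and calcium release was recorded kinetically (ex 480/em 530) as agonist response.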
D1 ag: agonists of human D1 dopamine receptor; HEK293 T-REx D1 cells, calcium flux, agonist mode; activation, % at 2 µM; actives 1% (n = 360,000); also: 0% is about no effect
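Tetracycline-induced HEK293 TREx D1 cells, force-coupled to calcium signalling, were dye-loaded with a no-wash calcium kit. Compound was pin-added after a 10 s baseline. Fluorescence was read kinetically at 1 cycle/s for 180 s, with calcium rises flagged as agonism.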
TRHR enhancer: allosteric enhancers of human TRH receptor; P34981; TRHR cells, fluo-8 calcium fluorescence, EC20 TRH enhancement; enhancement, % at 2 µM; actives 0.66% (n = 360,000); AID 493056; in the data active = enhancement above about 30%; also: 0% is about no effect
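TRHR-expressing cells loaded with fluo-8 calcium dye were read kinetically (ex 480/em 530) during compound addition, then stimulated with an EC20 of TRH (10 nM final). Enhancement of the Gq-mediated intracellular calcium response was scored.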
D1 antagonist: blocks dopamine activation of the human D1 receptor. P21728. HEK293 TREx D1 cells, calcium flux, dopamine EC80; active compounds read low. activity change, negative = inhibition, % at 10 µM. actives 3.2% (n = 360,000). AID 504652; in the data active = activity change below about -30%; also: % is scaled to controls: 0 for no effect and ±100 for the full control effect
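HEK293 T-REx cells expressing inducible, force-coupled D1 receptor; no-wash Ca dye, 30–90 min RT. Cmpd → 180 s read at 1 Hz → EC80 DA → 180 s read.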
Numbers without * were called inactive; nt = no result given. Sampled rows, rich in hits. Any-hit rate of the full collection: about 4.6%. Rule as the data show it, unless noted: active = activation above about 30%; inactive = the rest.

SMILES | D1 potentiator | TRHR ag | D1 ag | TRHR enhancer | D1 antagonist
CCSc1nnc2c(n1)OC(c1ccc(OC)c(OC)c1)N(C(C)=O)c1ccccc1-2 (stereo not drawn) | 2 | -1 | -2 | 7 | -30*
Cc1c(NC(=O)c2ccc(Cl)cc2)cc(C(C)C)c(O)c1S(=O)(=O)c1ccccc1 | -3 | 0 | -1 | -7 | 1
O=C(O)CCN(CCC(=O)O)S(=O)(=O)c1ccccc1 | -2 | 0 | 2 | 1 | -2
Cc1cc2c(s1)c1cnn(Cc3ccccc3)c(=O)c1n2C | 8 | -1 | 0 | 0 | 0
O=C(CSc1nc2c([nH]c3ccccc32)c(=O)n1-c1ccccc1)N1CCCCC1 | -4 | 0 | 1 | -2 | -13
Cc1ccc(NC(=O)C2(c3ccc([N+](=O)[O-])cc3)CCCC2)cc1 | 5 | 5 | 23 | 33* | 3
O=C(O)Cc1cc(F)c(S(=O)(=O)N2CCN(S(=O)(=O)c3ccc4c(c3)OCCO4)CC2)cc1F | 3 | -3 | 0 | 3 | -42*
O=c1[nH]c2ccccc2nc1/C=C/c1ccc(O)cc1 | -5 | 22 | 45* | 9 | 1
O=C(NCCCN1CCN(c2ccccc2F)CC1)c1ccc2nc(CCc3ccccc3)oc2c1 | -5 | 0 | 19 | 7 | -31*
CCOC(=O)c1c(C)oc2c1cc(NS(=O)(=O)c1ccc(C)cc1)c1ccccc12 | 1 | 1 | 6 | -4 | 6
CCc1ccc(C(=O)CN2C(=O)NC(C)(c3ccc(C)cc3)C2=O)cc1 (stereo not drawn) | -1 | 1 | 9 | 10 | 15
O=C(CN(c1ccccn1)S(=O)(=O)c1ccc(F)cc1)Nc1ccccc1 | -5 | 0 | 0 | -8 | 6
O=C(Cc1ccc(S(=O)(=O)N2CCOCC2)s1)N1CCN(c2cccc(C(F)(F)F)c2)CC1 | -6 | 0 | 14 | -2 | -32*
C=C(C)c1cccc(C(C)(C)NC(=O)N2CCN(c3ccc(OC)cc3)CC2)c1 | -7 | 0 | 0 | -3 | -37*
CCN(CC)c1ccc2cc(-c3nc(-c4ccc(OC)cc4)cs3)c(=O)oc2c1 | -1 | 174* | 419* | -24 | -58*
O=C(Cc1ccccc1)Nc1sc2c(c1C(=O)Nc1ccc(Cl)cc1)CCOC2 | 0 | -2 | 1 | 4 | -1
Cc1cc2n(n1)C(c1sccc1C)Nc1c(C)cccc1-2 (stereo not drawn) | 0 | -2 | 2 | 18 | 1
O=C(Cc1ccccc1)NC1(O)C(=O)c2ccccc2C1=O | -6 | 0 | 1 | -21 | -35*
COc1ccc(S(=O)(=O)N2CCCC2CNC(=O)C(=O)NCc2ccccn2)cc1 (stereo not drawn) | 2 | 0 | 0 | -4 | -19
COCCNC(=O)CSc1nc(-c2ccccc2)[nH]c1-c1ccc(OC)cc1 | -1 | -1 | 1 | 1 | 4
Cc1ccc(Cl)cc1NS(=O)(=O)c1ccc(-n2cccn2)cc1 | -10 | 0 | 13 | 0 | -30*
COc1ccc(-c2csc(NC(=O)CS(=O)(=O)c3ccccc3)n2)cc1 | 0 | 0 | 3 | 1 | 7
CCC1CCCCN1CCCNC(=O)c1ccc2c(c1)N(Cc1ccccc1F)C(=O)c1ccccc1S2(=O)=O (stereo not drawn) | -4 | 0 | 6 | -12 | 2
CN(C)S(=O)(=O)N1CCC(Oc2ccc(C(=O)N3CCCCCCC3)cc2)CC1 | -8 | 0 | 23 | 13 | -35*
Cn1c(-c2ccsc2)c(-c2cccs2)c2cc(Br)ccc21 | 0 | 0 | -1 | -1 | nt
SMILES | D1 potentiator | TRHR ag | D1 ag | TRHR enhancer | D1 antagonist
Cc1cc(NC(=O)CS(=O)(=O)c2cn(Cc3ccc(F)cc3)c3ccccc23)no1 | -3 | 0 | 6 | 0 | -39*
COc1ccc(Nc2nc(N)nc(CN(C)C3CCCCC3)n2)cc1 | -5 | 0 | 1 | -2 | -34*
O=C(CNC(=O)c1cccc2ccccc12)OC(C(=O)Nc1cc(C(F)(F)F)ccc1Cl)c1ccccc1 (stereo not drawn) | 5 | 2 | -1 | -4 | 13
CC(=O)C1=C(OC(=O)C(C)C)c2ccccc2S(=O)(=O)N1Cc1ccccc1 | -2 | 0 | 0 | -6 | -5
CCn1c(C(=O)Nc2ccc(C)cc2C)cc2sc(Cl)cc21 | -2 | 0 | 0 | -2 | -4
CCCS(=O)(=O)c1nc(S(=O)(=O)c2ccc(C)cc2)c(N2CCC(C)CC2)s1 | 4 | 0 | 13 | -3 | 2
O=C(CSc1nc(=O)[nH]c2c1CCCC2)Nc1cc(C(F)(F)F)cc(C(F)(F)F)c1 | -4 | 0 | -1 | 0 | 7
CSc1c(C#N)c(N)nc2sc(C(=O)c3ccccc3)c(N)c12 | 0 | 9 | 37* | 3 | -11
COc1ccc(NC(=O)CSc2ccccn2)cc1OC | -3 | 0 | 0 | -6 | 2
CCN(CC(=O)Nc1cc(OC)ccc1OC)Cc1nc2ccccc2c(=O)[nH]1 | -3 | 0 | 1 | 5 | -39*
O=C(Cn1cnc2c(cnn2-c2ccc(Cl)cc2)c1=O)N1CCN(c2ccccc2)CC1 | -8 | 0 | 2 | 30 | -32*
CSc1ccc(N2CCN(CCCNC(=O)Nc3ccccc3F)CC2)cc1 | -24 | 0 | 75* | -7 | -4
O=C(Nc1ccc(OC(F)(F)F)cc1)N1CCN(c2ccnc3cc(Cl)ccc23)CC1 | -12 | 0 | 10 | 4 | -41*
Cc1ccc(-c2nnc(Nc3ccc(Br)cc3)c3ccccc23)cc1S(=O)(=O)NCC1CCCO1 (stereo not drawn) | -2 | 0 | -2 | 1 | -21
O=C(CCn1c(=O)c2ccccc2n(CC(=O)Nc2ccc(F)cc2)c1=O)NCCc1ccccc1 | 7 | -1 | 2 | 1 | 1
CCCOC(=O)c1ccc(NC(=O)c2cc(OC)c(OC)c(OC)c2Br)cc1 | -6 | 1 | 1 | 3 | -36*
CCNc1nc2c(c(=O)n(Cc3ccccc3)c(=O)n2C)n1Cc1ccccc1 | 1 | 0 | 2 | 39* | -3
O=[N+]([O-])c1cc(Cl)c(O)c2ncccc12 | -2 | 0 | 3 | -2 | 1
O=C(Cn1nc(-c2ccccc2)c2cnc3ccccc3c21)Nc1ccccc1 | 0 | 0 | -2 | -2 | 4
O=C(CSc1nnc(-c2cccnc2)n1-c1ccccc1)Nc1ccc2c(c1)OCO2 | -4 | -1 | 0 | -3 | -61*
CCCC(=O)Nc1cccc(Oc2ccc3c(c2)C(=O)NC3=O)c1 | -16 | -1 | -1 | 35* | 13
O=C(NCCc1ccc(Cl)cc1)Nc1ccc(Cl)cc1 | -2 | -1 | 7 | -1 | -34*
CCCSc1nc2sc3c(c2c(=O)n1-c1ccccc1)CCC(C)C3 (stereo not drawn) | 1 | 1 | -1 | 6 | 5
CCOc1ccc(NC(=O)CN(C)C(=O)c2ccc(OCC3CCCO3)cc2)cc1OCC (stereo not drawn) | -10 | 0 | 1 | 0 | -42*
